The entries come from a sample that favours hits as a whole.
Cruzain inh Det = inhibitors of Trypanosoma cruzi cruzain with detergent | purified cruzain, Z-FR-AMC fluorescence, 0.01% Triton | Potency, µM, hits mostly inhibitors | AID 1478 | P25779 | 0.43% of 200,000 active; also: nearly all actives have a fitted effect of over 40% in size
Target sequence (P25779 123-467 limits assumed): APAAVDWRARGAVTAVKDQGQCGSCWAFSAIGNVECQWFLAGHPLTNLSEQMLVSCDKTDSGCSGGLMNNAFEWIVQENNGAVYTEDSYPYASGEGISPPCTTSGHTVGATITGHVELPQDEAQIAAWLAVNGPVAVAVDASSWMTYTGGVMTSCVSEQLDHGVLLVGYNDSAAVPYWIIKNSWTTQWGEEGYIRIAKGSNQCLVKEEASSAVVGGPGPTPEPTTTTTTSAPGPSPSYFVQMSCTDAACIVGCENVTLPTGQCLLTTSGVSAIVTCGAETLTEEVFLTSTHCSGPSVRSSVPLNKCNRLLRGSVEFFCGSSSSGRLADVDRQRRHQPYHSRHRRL
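Enzyme 1.5 nM, Z-FR-AMC 2 uM, NaOAc 100 mM pH 5.5, DTT 5 mM, Triton X-100 0.01%; 15 min RT compound preincubation; kinetic ex360/em450, 60 s delta.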
NS1 function inh = influenza NS1 inhibition; Potency, µM (doses to about 46.1 µM); 0.4% of 270,000 active; calls by dose curve; also: actives are rising curves; nearly all actives have a fitted effect of over 50% in size
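Read-out: OD600 growth recovery of NS1-expressing budding yeast. Cells grown overnight at 30C in -URA glucose medium, washed, resuspended and diluted 1:100 in 2% galactose assay medium, pH 6.0. Same strain lacking NS1 served as positive control.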
Cruzain inh noDet = inhibitors of Trypanosoma cruzi cruzain without detergent; Potency, µM, most hits filed as inhibitors; 2.3% of 200,000 active; P25779; purified cruzain, Z-FR-AMC fluorescence, no detergent; also: nearly all actives have a fitted effect of over 40% in size
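Detergent-free condition (0.00005% Triton X-100) in acetate buffer pH 5.5 with DTT. 1.5 nM enzyme and compound were pre-mixed 15 min, then 2 uM Z-FR-AMC substrate added; reaction progress from fluorescence change between first and third reads (60 s).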
Of the large screens only hits and unclear results are named; the others gave an inactive call. Unless noted, calls follow the shape of the dose curve; as a rule, active = well fitted curve in the direction sought with a large enough effect; inconclusive = small, poorly fitted or top-dose-only effect, or another doubt; inactive = no such curve, though single readings can be large; an effect the other way counts as inactive or inconclusive.

O=C(CC1S/C(=N/N=C/c2cccs2)NC1=O)Nc1ccc(Cl)cc1 (stereo not given)	none
CCCBr	none (no result: NS1 function inh)
CCCC(=O)Nc1nc(-c2ccc3c(c2)CCN3S(C)(=O)=O)cs1	none
O=C(Nc1nc2n(n1)C(c1ccccc1)C=C(c1ccccc1)N2)c1ccccc1 (stereo not given)	none (no result: NS1 function inh)
O=C(Nc1ccc2c(c1)CCC2)c1ccc(F)cc1	none
CCC(C(=O)NC1CCCC1)N(C(=O)Cn1nnc(-c2cccs2)n1)c1cnc2ccccc2c1 (stereo not given)	none
O=C(NC[C@H]1CCCCN1)c1cc(OCC(F)(F)F)ccc1OCC(F)(F)F	none (no result: NS1 function inh)
C=CCOC(=O)N[C@H](c1cccc(C(F)(F)F)c1)C(C(C)=O)C(C)=O	none (no result: NS1 function inh)
CCCCNC(=O)c1cc2n(n1)C(C(F)(F)F)CC(c1ccccc1)N2 (stereo not given)	Cruzain inh noDet inconclusive
COc1ccc2c(c1)C(c1cc(OC)c(OC)c(OC)c1)CC(=O)O2 (stereo not given)	none (no result: NS1 function inh)
OC[C@@H]1[C@@H](c2ccc(F)cc2)C(c2ccc(F)cc2)=NN1c1ccccc1	Cruzain inh noDet 20µM (no result: NS1 function inh)
CCOC(=O)C1CCN(C(=O)Nc2ccc3c(c2)nc(C)n3C)CC1	none
O=C(CNc1ccc2ccccc2c1)N/N=C/c1cc2ccccc2nc1Cl	Cruzain inh noDet 25µM
CCNc1ncc2ncc(=O)n(C3CC3)c2n1	none (no result: NS1 function inh)
O=c1cc(-c2ccc(O)c(O)c2)oc2cc(O)cc(O)c12	none
CN1C(=O)/C(=C\c2cc(N=Nc3ccccc3)ccc2O)SC1=S	Cruzain inh noDet 25µM
Cc1cc(C)c2oc(-c3ccc(C)c(NC(=S)NC(=O)c4cccs4)c3)nc2c1	Cruzain inh noDet 7.94µM
N#Cc1c(-c2ccccc2)nc2n(-c3ccccc3)nc(C(=O)Nc3ccccc3)n2c1=O	Cruzain inh noDet 10µM
CCOC(=O)C1=C(C)N=c2s/c(=C\c3ccc(OCC(=O)O)cc3)c(=O)n2C1c1ccccc1 (stereo not given)	none (no result: Cruzain inh Det, Cruzain inh noDet)
CCOc1ccc(C2c3[nH]c4ccccc4c3CCN2C(=O)CSc2ccccc2)cc1 (stereo not given)	none (no result: NS1 function inh)
O=C(Cn1cc(/C=N/NC(=O)c2ccccc2Br)c2ccccc21)Nc1ccc(F)cc1	none
CC(C)(C)c1ccc(OCCSc2nc(-c3cccs3)nc3cc(=O)[nH]n23)cc1	none (no result: NS1 function inh)
Cc1cc2c(cc1C)CSC(c1ccc3ccccc3c1O)SC2	Cruzain inh noDet 25µM
Cc1ccc(-c2csc(/C(C#N)=C/Nc3ccccc3SC(F)(F)F)n2)cc1	Cruzain inh noDet 10µM
COc1ccc(-c2nc(CN3CCC(C(=O)NCCCN4CCN(c5ccccc5F)CC4)CC3)c(C)o2)cc1OC	none (no result: NS1 function inh)
CN(CCOc1ccc(-c2ccn(S(=O)(=O)c3cccc4ccccc34)n2)cc1)c1ccccn1	Cruzain inh noDet 25.1µM
COc1ccc(NC(=O)Cn2ccn(-c3ccccc3)c(=O)c2=O)cc1	none (no result: NS1 function inh)
CCCC(C)C(=O)Nc1nc(C)c(-c2csc(Nc3ccccc3OC)n2)s1 (stereo not given)	Cruzain inh noDet inconclusive
CC(/C=C/c1ccccc1)=N\Nc1nc(-c2ccccc2)cs1	Cruzain inh noDet 25µM
CCCc1nnc(NC(=O)C(CC)Sc2nnc3c4ccccc4n(C)c3n2)s1 (stereo not given)	none (no result: NS1 function inh)
Nc1nc(SC/C=C\c2ccccc2)c2[nH]cnc2n1	none
CN(C)c1ccc(-c2cncnc2-n2ccnc2)cc1	none (no result: NS1 function inh)
CCOc1ccc2cc(C#N)c(SCC(=O)NC(C)CC)nc2c1 (stereo not given)	Cruzain inh noDet 13µM
Nc1c(N=Nc2ccc(-c3ccc(N=Nc4cc(S(=O)(=O)O)c5ccccc5c4N)cc3)cc2)cc(S(=O)(=O)O)c2ccccc12	Cruzain inh Det 2.8µM, Cruzain inh noDet inconclusive (no result: NS1 function inh)
Cc1sc(NC(=O)c2cc3ccccc3oc2=O)c(C(=O)OC(C)C)c1-c1ccccc1	NS1 function inh inconclusive, Cruzain inh noDet 3.2µM
O=C(CSc1nnc(-c2c[nH]c3ccccc23)o1)N1CCCCC1	none
O=C(NCC(c1ccc2c(c1)OCO2)N1CCN(c2ccccc2)CC1)c1ccccc1 (stereo not given)	none (no result: NS1 function inh)
O=C(Oc1oc(-c2ccco2)nc1C=Nc1ccccc1)c1ccco1	Cruzain inh Det 14.1µM, Cruzain inh noDet 15.8µM
O=C(Nc1ccc(Cl)c(Cl)c1)Nc1nnc(CC2=CCCCC2)s1	Cruzain inh noDet 25.1µM
CCc1ccc(-n2c(C)nc3cc(C(=O)NCCc4ccccc4)ccc32)cc1	none (no result: NS1 function inh)
COc1ccc2cc(C#N)c(SCC(=O)NNC(=O)Cc3ccccc3)nc2c1	Cruzain inh noDet 13µM
Cc1ccc(Cn2cc(S(=O)(=O)c3ccc(C(C)C)cc3)c(=O)c3cc4c(cc32)OCO4)cc1	NS1 function inh inconclusive, Cruzain inh noDet 32µM
COCCN=C1NN=C(c2cc(C)n(CC3CCCO3)c2C)CS1 (stereo not given)	none (no result: Cruzain inh Det, Cruzain inh noDet)
COc1cc(/C=C2/C(=N)N3C=CSC3=NC2=O)ccc1OCCCOc1ccccc1C	none
O=C(Nc1cc(Cl)ccc1Cl)C1(c2cccs2)CCOCC1	none (no result: NS1 function inh)
CCOC(=O)c1ccc(N2C(=O)c3[nH]nc(-c4ccc(C)cc4)c3C2c2cccc(F)c2)cc1 (stereo not given)	Cruzain inh noDet inconclusive (no result: NS1 function inh)
C=Cc1ccc(Cn2c(=O)cc(C)c3c(C)nn(C)c32)cc1	Cruzain inh noDet inconclusive (no result: NS1 function inh)
OC1c2ccccc2-c2nc3ccccc3cc21 (stereo not given)	none (no result: NS1 function inh)
Cc1ccc(-c2nc3ccccc3o2)cc1NC(=S)NC(=O)c1cccs1	Cruzain inh noDet inconclusive
CCCCCCSc1nc(N)c2c3c(sc2n1)CCCC3C (stereo not given)	none (no result: NS1 function inh)
Cn1c(CN2CCCCC2)nc2cc(NS(=O)(=O)c3ccc(Cl)cc3)ccc21	none
C=CCSc1n[nH]c2nc3c(c(=O)n12)C1(CCCC1)Cc1ccccc1-3	Cruzain inh noDet 10µM
Cc1ccc2sc3ccc(NC(=O)c4ccccc4Cl)cc3c(=O)c2c1	Cruzain inh noDet 25.1µM
COC(=O)c1ccc(/C=N/Nc2nc(-c3ccccc3)cs2)cc1	Cruzain inh noDet 13µM
Cc1ccccc1OCC(=O)Nc1ccc(N2CCN(S(C)(=O)=O)CC2)cc1	Cruzain inh noDet inconclusive
CN(C)CC[C@H](c1ccc(Br)cc1)c1ccccn1	none (no result: NS1 function inh)
Cc1cc(C)nc(NN2C(=O)/C(=C/c3ccccc3)SC2=S)n1	none
Cc1sc(NC(=S)NC(=O)c2cccs2)nc1-c1ccc(C(C)C)cc1	Cruzain inh noDet 10µM
CCCn1c(SC(C(=O)Nc2cccc(OC)c2)c2ccccc2)nc2ccccc2c1=O (stereo not given)	Cruzain inh noDet 10µM
CCOc1ccc(OCC)c(Nc2nc3ccc(Cl)cc3n3cnnc23)c1	none (no result: NS1 function inh)
COc1ccc(Nc2c(-c3ccc(C)o3)nc3cc(C)ccn23)cc1	none (no result: NS1 function inh)
CCc1n[nH]c2c1/C(=N\O)CC(c1ccccc1)C2 (stereo not given)	none
O=C1CCCC1C(O)c1ccc2ccccc2c1 (stereo not given)	none (no result: NS1 function inh)
COc1ccccc1-n1c(SCC(=O)NC2CCS(=O)(=O)C2)nc2cc([N+](=O)[O-])ccc21 (stereo not given)	Cruzain inh noDet inconclusive
CC(C)n1cc(/C=C2\NC(=O)N(c3cccc(Cl)c3)C2=O)c2ccccc21	Cruzain inh noDet 25µM
COc1ccc(NC(=O)Cn2c3ncccc3c(=O)n2-c2ccc(C)c(C)c2)c(OC)c1	none (no result: NS1 function inh)
CCCCOC(C)=O	none (no result: NS1 function inh)

Compound activity: PubChem, National Center for Advancing Translational Sciences (NCATS)
